Experimental data published in PubChem BioAssay (EPA / NIEHS).
Active and inactive are the calls of the source. The calls were made as follows: active = hit-call score of the fitted dose curve at least 0.9, where 1 is the maximum; inactive = score below 0.9.

assay: APR_HepG2_MitoMembPot_1hr: Apredica 1-hour HepG2 Assay for Mitochondrial Membrane Potential (AID 2282675); details: imaging, actives raise or lower the signal
Experimental: APR_HepG2_1hr is a cell-based, multiplexed-readout assay that uses HepG2, a human liver cell line, with measurements taken at 1 hour after chemical dosing in a 384-well plate.APR_HepG2_MitoMembPot_1hr is one of 10 assay component(s) measured or calculated from the APR_HepG2_1hr assay. It is designed to make measurements of dye binding, a form of membrane potential reporter, as detected with fluorescence intensity signals by HCS Fluorescent Imaging technology.Data from the assay component APR_HepG2_MitoMembPot_1hr was analyzed into 1 assay endpoint. This assay endpoint, APR_HepG2_MitoMembPot_1hr, was analyzed with bidirectional fitting relative to DMSO as the negative control and baseline of activity. Using a type of membrane potential reporter, gain or loss-of-signal activity can be used to understand changes in the signaling. Furthermore, this assay endpoint can be referred to as a primary readout, because this assay has produced multiple assay endpoints where this one serves a signaling function. To generalize the intended target to other relatable targets, this assay endpoint is annotated to the cell morphology intended target family, where the subfamily is organelle conformation.
Cells were treated with dimethyl sulfoxide (DMSO) as a solvent control at a final concentration of 0.5% v/v or with compounds in DMSO with a resulting final DMSO concentration of 0.5% v/v. Compound treatment was done at concentrations of 0.39, 0.78, 1.56, 3.12, 6.24, 12.5, 25, 50, 100, and 200 uM in duplicate on each plate. Cells were treated with compounds for 1, 24, or 72 hr. Carbonyl […] m-chloro-phenylhydrazone (CCCP) and taxol were used as positive controls for mitochondrial function and cytoskeletal stability, respectively; DMSO served as the negative control for this experiment. Cells were fixed by the direct addition of 50 uL formaldehyde in Hank's Balanced Salt Solution (HBSS) to a final concentration of 3.7%. After incubation in the fixation medium for 30 min at room temperature (293-298 K), cells were rinsed twice with HBSS and treated with cell permeabilization buffer (16 uL of 0.5% Triton X-100) for 10 min at room temperature (293-298 K) before labeling. For mitochondrial membrane potential and mitochondrial measurements, pre-fixed cells were incubated with 50 uL of MitoTracker Red CMXRos (Invitrogen) at a concentration of 250 nM for 30 min before fixation. In the remaining cases, post-fixed cells were labeled by incubation with a multiplexed mixture of primary antibodies in HBSS for 60 min at room temperature (293-298 K) to detect immunoreactivity of c-Jun (1:500), phospho-histone H3 (1:100), phospho-histone H2A.x (1:200), p53 (1:400), alpha-tubulin (1:200) and Hoechst 33342 (2 ug/mL). Cells were labeled for multiplexed imaging on two separate plates: a) Hoechst 33342, MitoTracker Red, phospho-histone H3, and alpha-tubulin, and b) Hoechst 33342, phospho-histone H2A.x, and c-Jun. A final rinse with HBSS (50 uL) was performed before analysis. The primary and secondary antibodies for the proteins were phospho-histone H3 (rabbit anti-phospho-histone H3 and FITC-donkey anti-rabbit IgG), phospho-histone H2A.x (mouse anti-phospho-histone H2A.x and FITC-donkey anti-mouse IgG), c-Jun (rabbit anti-phospho-c-Jun and Cy3-donkey anti-rabbit IgG), p53 (sheep anti-p53 and Cy5-donkey anti-sheep IgG), alpha-tubulin (mouse anti-alpha-tubulin and Cy5-donkey anti-mouse IgG). These antibodies are available as the CellCiphr HepG2 assay kit (Millipore).Digital images of each well were captured using a Cellomics ArrayScan VTI (Thermo Scientific Cellomics) (0.8 NA objective, 0.63x optical coupler, and XF-93 filter set) at 20x magnification. The images were acquired using the autofocus feature of the ArrayScan instrument, which entails the following steps. First, the camera focuses on channel 1 (Hoechst 33342), where nuclei are identified. Second, a Z offset of 1 um is used for capturing mitochondria (MitoTracker Red). […]

| SMILES | outcome | AC50 |
| --- | --- | --- |
| COP(=O)(OC)O/C(C)=C/C(=O)N(C)C | inactive |  |
| CCCCC(O)(Cn1cncn1)c1ccc(Cl)cc1Cl (stereo not given) | inactive |  |
| Cn1c(-c2ccccc2)cc(-c2ccccc2)[n+]1C | inactive |  |
| O=C1C2CC=CCC2C(=O)N1SC(Cl)(Cl)Cl (stereo not given) | inactive |  |
| CCCCC(C#N)(Cn1cncn1)c1ccc(Cl)cc1 (stereo not given) | inactive |  |
| N#Cc1c[nH]cc1-c1cccc2c1OC(F)(F)O2 | inactive |  |
| CC(C)N1C(=O)c2ccccc2NS1(=O)=O | inactive |  |
| COc1ccc(-c2ccccc2)cc1NNC(=O)OC(C)C | inactive |  |
| CC(C)NC(=O)N1CC(=O)N(c2cc(Cl)cc(Cl)c2)C1=O | inactive |  |
| CNC(=O)N(C)c1nnc(C(C)(C)C)s1 | inactive |  |
| Nc1cnn(-c2ccccc2)c(=O)c1Cl | inactive |  |
| CCN(CC)c1nc(C)cc(OP(=S)(OC)OC)n1 | inactive |  |
| CC1(C)C(C(=O)OC(C#N)c2cccc(Oc3ccccc3)c2)C1(C)C (stereo not given) | inactive |  |
| CCOP(=O)(OCC)Oc1nc(Cl)c(Cl)cc1Cl | inactive |  |
| C=C(C)CN(CC)c1c([N+](=O)[O-])cc(C(F)(F)F)cc1[N+](=O)[O-] | inactive |  |
| CCOc1nc(C(Cl)(Cl)Cl)ns1 | inactive |  |
| O=C(O)c1c(Cl)ccc2cc(Cl)cnc12 | inactive |  |
| COc1cc(Cl)c(OC)cc1Cl | inactive |  |
| COC(=O)N(C(=O)N1CO[C@@]2(C(=O)OC)Cc3cc(Cl)ccc3C2=N1)c1ccc(OC(F)(F)F)cc1 | inactive |  |
| OC(c1ccc(Cl)cc1)(c1ccc(Cl)cc1)C(Cl)(Cl)Cl |  | 34.2 µM (active) |

| SMILES | outcome | AC50 |
| --- | --- | --- |
| CO/N=C(/C1=NOCCO1)c1ccccc1Oc1ncnc(Oc2ccccc2Cl)c1F | inactive |  |
| CS(=O)(=O)c1cc(C(F)(F)F)ccc1C(=O)c1cnoc1C1CC1 | inactive |  |
| CC1(C)CON(Cc2ccccc2Cl)C1=O | inactive |  |
| COCC(=O)N(c1c(C)cccc1C)C(C)C(=O)OC (stereo not given) | inactive |  |
| CCC(C)n1c(=O)[nH]c(C)c(Br)c1=O (stereo not given) | inactive |  |
| CC1(C)CCC(=Cc2ccc(Cl)cc2)C1(O)Cn1cncn1 (stereo not given) | inactive |  |
| CN/C(=N\[N+](=O)[O-])NCc1cnc(Cl)s1 | inactive |  |
| CCCCOCN(C(=O)CCl)c1c(CC)cccc1CC | inactive |  |
| Cc1nc(N(C)C)nc(OC(=O)N(C)C)c1C | inactive |  |
| Nc1c(Cl)c(F)nc(OCC(=O)O)c1Cl | inactive |  |
| C=CCOC(=O)C(C)(C)OC(=O)c1cc(-n2c(=O)cc(C(F)(F)F)n(C)c2=O)ccc1Cl | inactive |  |
| COC(=O)c1c(C(F)F)nc(C(F)(F)F)c(C2=NCCS2)c1CC(C)C | inactive |  |
| CC1(C)C(C=C(Cl)Cl)C1C(=O)OC(C#N)c1cccc(Oc2ccccc2)c1 (stereo not given) | inactive |  |
| CCNC(=O)NC(=O)C(C#N)=NOC | inactive |  |
| COCc1cnc(C2=NC(C)(C(C)C)C(=O)N2)c(C(=O)O)c1 (stereo not given) | inactive |  |
| Clc1nc(Cl)nc(Nc2ccccc2Cl)n1 | inactive |  |
| CNC(=O)Oc1cccc2ccccc12 | inactive |  |
| N#Cc1c(Cl)cccc1Cl | inactive |  |
| COP(=S)(OC)SCn1nnc2ccccc2c1=O | inactive |  |
| CCCN(CC)CC1COC2(CCC(C(C)(C)C)CC2)O1 (stereo not given) | inactive |  |
